# Bioassay records as filed in PubChem.
# MEKK2mut PB1 HTS – MEK5 binding signal on mutant MEKK2 PB1, primary screen, biochemical, multiplex bead flow cytometry, Alexa488-MEK5 | actives 0.35% (n = 290,000) | AID 1530, 2009 | percent response, % at 10 µM | Alexa488-MEK5 binding to MEKK2 mutant; in the data active = percent response above about 24%, passing the limit was not always enough
# DNA FID counter – compounds displacing fluorescent DNA intercalator, primary screen, artefact control for HCV NS3 helicase inhibitor project, biochemical, FID fluorescence. actives 0.17% (n = 290,000). AID 1845, 2009. inhibition, % at 7.9 µM. DNA fluorescent intercalator displacement; in the data active = inhibition above about 37%;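 note: 0% = vehicle and 100% = reference compound; higher means more ethidium bromide displaced from hairpin DNA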
# MEKK3 PB1 HTS – modulators of MEKK3-MEK5 PB1 binding, primary screen, biochemical, wildtype MEKK3, multiplex bead flow cytometry, Alexa488-MEK5. Mitogen-activated protein kinase kinase kinase 3 (Homo sapiens), Q99759. bead-based flow cytometry, Alexa488-MEK5 binding to MEKK3; actives lie on both sides; 0 = blocked by unlabeled MEK5, 100 = vehicle. binding response (% of control), % at 10 µM. actives 1.4% (n = 290,000);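 active = binding response more than 3 SD above or below the average of its plate-row segment, actives on both sides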;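 note: Alexa488 bead fluorescence after subtracting the streptavidin-only scavenger bead signal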
# Target sequence (Q99759 whole entry, looked up): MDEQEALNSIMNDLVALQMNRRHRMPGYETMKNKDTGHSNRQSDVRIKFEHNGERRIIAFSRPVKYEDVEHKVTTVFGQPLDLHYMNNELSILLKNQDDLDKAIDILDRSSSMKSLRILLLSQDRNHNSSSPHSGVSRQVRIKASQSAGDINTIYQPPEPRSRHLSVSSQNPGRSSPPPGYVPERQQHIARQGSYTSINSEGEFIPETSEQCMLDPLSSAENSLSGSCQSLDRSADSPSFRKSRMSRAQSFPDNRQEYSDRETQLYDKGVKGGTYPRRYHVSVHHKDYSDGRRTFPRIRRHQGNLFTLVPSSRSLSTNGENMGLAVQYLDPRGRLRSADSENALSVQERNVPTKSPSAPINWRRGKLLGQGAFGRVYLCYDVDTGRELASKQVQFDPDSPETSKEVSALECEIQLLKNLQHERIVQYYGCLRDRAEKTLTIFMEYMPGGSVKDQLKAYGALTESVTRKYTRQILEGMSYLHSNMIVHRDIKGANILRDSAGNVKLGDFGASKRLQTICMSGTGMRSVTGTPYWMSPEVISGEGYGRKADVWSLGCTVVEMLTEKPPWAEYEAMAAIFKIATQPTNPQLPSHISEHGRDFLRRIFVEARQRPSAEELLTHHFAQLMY
# dFosB activator – activators of delta FosB homodimer, primary screen, biochemical, fluorescence polarization, TAMRA-CDK5 oligo, single point. activation, % at 25 µM. actives 0.99% (n = 340,000). purified delta FosB; percent of positive-control signal above neutral wells. Protein FosB (Mus musculus), P13346. AID 493131, 2011;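 active = mean activation above about 17%, with every replicate also reaching it, limit read from the data, passing the limit was not always enough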
# MEKK2 WT-MEK5 – modulators of MEK5 binding to wildtype MEKK2, primary screen, biochemical, multiplex bead flow cytometry, Alexa488-MEK5; Mitogen-activated protein kinase kinase kinase 2 (Homo sapiens), Q9Y2U5; Alexa488-MEK5 binding to MEKK2 WT; actives lie on both sides; binding response (% of control), % at 10 µM; actives 1.1% (n = 290,000); AID 1531, 2009; in the data active = binding response below about 67% or above about 130%
# MEKK2wt confirm – modulators of MEK5 binding to wildtype MEKK2, confirmation, biochemical, single concentration, multiplex bead flow cytometry; shares compounds with MEKK3 PB1 HTS; Alexa488-MEK5 binding to MEKK2 WT; actives lie on both sides; binding response (% of control), % at 10 µM; actives 2.4% (n = 5,900); in the data active = binding response below about 16% or above about 210%; inactive = in between
# MEKK2mut-MEK5 – mutant MEKK2 PB1-MEK5 binding signal retest – biochemical, single concentration, multiplex bead flow cytometry, confirmation; shares compounds with MEKK3 PB1 HTS; Alexa488-MEK5 binding to MEKK2 mutant; percent response, % at 10 µM; actives 2% (n = 5,900); AID 1893, 2009; in the data active = percent response mostly above about 71%, no sharp cut-off; inactive = mostly below about 38%;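 note: higher means compound restores mutant binding toward wildtype level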
# MEKK3-MEK5 inh – MEKK3 wild-type PB1 binding to MEK5, inhibitors, confirmation, biochemical, bead multiplex flow cytometry, single concentration, wildtype; shares compounds with MEKK3 PB1 HTS; Alexa488-MEK5 binding to MEKK3; hits give low values; binding response (% of control), % at 10 µM; actives 1.8% (n = 5,900); AID 1894, 2009;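 active = binding response below 72% of control, or above a set upper limit, though filed actives all read lower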;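 note: 100% = DMSO only wells and 0% = binding blocked by excess unlabeled MEK5; lower values mean stronger disruption of MEK5 binding to MEKK3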
# * = called active by the depositor; / = no result given; ! = repeats disagree; [ ] = remark or other dose. In the library only some 2.9% were active in any assay of this set; here they are far more common.
SMILES,MEKK2mut PB1 HTS,DNA FID counter,MEKK3 PB1 HTS,dFosB activator,MEKK2 WT-MEK5,MEKK2wt confirm,MEKK2mut-MEK5,MEKK3-MEK5 inh
O=C1OC(c2ccco2)=N/C1=C\c1ccc(-c2cccc(C(F)(F)F)c2)o1,0,-30,87,-3,90,/,/,/
S=C(NCCN1CCOCC1)N/N=C/c1c2ccccc2cc2ccccc12,-10,1,1.0*[inhibitor],4,-2.0*[inhibitor],108,4,102
Cc1ccc(C(C(=O)NC2CCCC2)N(C(=O)CNC(=O)c2cccs2)c2cccnc2)o1 (configuration not stated),4,-17,71*[inhibitor],-2,106,102,2,104
COc1cc(/C=N/NC(=O)COc2cc(C)cc(C)c2)ccc1OS(=O)(=O)c1ccc(C)cc1,0,-2,135*,-7,98,98,1,101
Clc1ccccc1CN1CCc2sccc2C1,-2,-2,70*[inhibitor],1,0.0*![inhibitor],103,3,98
COc1ccc(OC)c(-c2nc(C(=O)NCCCN3CCOCC3)cc3c2[nH]c2ccccc23)c1,5,11,97,6,113,/,/,/
CCCCNC(=S)N1CCN(c2ccc(C(C)=O)cc2)CC1,6,-16,118,0,106,/,/,/
Cc1ccc(C(=O)N2C(=S)C(c3ccc(F)cc3)=NC23CCN(C)CC3)cc1,23,7,106,-4,151*,110,6,101
COc1ccccc1-c1nnc(SCC(=O)O)n1-c1ccccc1,1,-13,135*,-10,116,101,11,105
Cc1cc2c(o1)CC(C)(C)CC2=O,-6,-2,78,-4,87,/,/,/
O=C(CCSCc1cccc(Cl)c1)NCCC1=CCCCC1,0,-24,113,-6,101,/,/,/
COc1cc(C(CCN2CCCC2)c2c(OC)cc(OC)c3c(-c4ccccc4)cc(=O)oc23)cc(OC)c1OC (configuration not stated),26*,/,112,5,140*,119,11,104
Cc1csc(SCc2ccccc2C(=O)O)n1,-14,-2,3.0*[inhibitor],6,3.0*[inhibitor],100,2,102
CCCCCCNC(=O)N[C@@H](C(=O)NCCC[C@H]1CN2C(=NC[C@@H]2Cc2ccccc2)N1CCc1cccc(OC)c1)C(C)C,46*,/,109,/,201*,169,49,104
O=C(O)C1CCCCC1C(=O)Nc1ccc(Cl)cc1Cl (configuration not stated),4,-5,107,5,103,/,/,/
O=C(COC(=O)C1(c2ccc(F)cc2)CCCC1)Nc1ncc(C(F)(F)F)cc1Cl,2,-7,133*,-5,111,101,-2,102
COc1ccccc1CNC(=O)c1ccc2c(=O)n(CCCN3CCCC3=O)c(=S)[nH]c2c1,-10,-8,93,-8,91,/,/,/
O=C(COC(=O)c1cccc(Br)c1)NCCC1=CCCCC1,1,-17,95,-7,98,/,/,/
O=C(NCCCN1CCCC1=O)c1cc(-c2cccnc2)nc2ccc(Cl)cc12,-15,-33,70*[inhibitor],-21,78,79,-15,73
COc1ccc(C(C)=O)cc1CS(=O)(=O)CC(=O)NCCc1c[nH]c2ccccc12,/,/,/,-8,/,/,/,/
COC(=O)CN1C(=O)C(C)(C)Oc2ccc(C(=O)Nc3ccccc3F)cc21,8,-24,103,-7,103,/,/,/
Nc1ncnc(N2CCOCC2)n1,/,/,/,-2,/,/,/,/
Cc1cc2ccccc2n1CCNC(=O)c1ccc(S(=O)(=O)N2CCCCC2)cc1,-7,-36,82*[inhibitor],-9,79,80,-3,89
Cc1c(CN2CCCC(C(=O)Nc3cccc(-n4cccn4)c3)C2)cnn1C (configuration not stated),6,4,99,-9,99,/,/,/
Fc1ccc(CO/N=C2\CCCc3nonc32)cc1,8,-2,106,-8,102,/,/,/
SMILES,MEKK2mut PB1 HTS,DNA FID counter,MEKK3 PB1 HTS,dFosB activator,MEKK2 WT-MEK5,MEKK2wt confirm,MEKK2mut-MEK5,MEKK3-MEK5 inh
CCOC(=O)c1ccc(S(=O)(=O)N2CCN(C3CC(=O)N(c4ccc(OC)cc4)C3=O)CC2)cc1 (configuration not stated),/,/,/,-1,/,/,/,/
CCN(CC)C(=O)Cn1cc(S(=O)(=O)CC(=O)Nc2ccc(C(N)=O)cc2)c2ccccc21,4,-15,100,3,99,/,/,/
CC1(C)CC(=O)C2=C(C1)Nc1ccccc1NC2c1cccs1 (configuration not stated),3,4,107,1,104,/,/,/
NC(=O)CC(NC(=O)c1ccccc1)c1ccc(N2CCC(Br)CC2)c([N+](=O)[O-])c1 (configuration not stated),-2,/,77*[inhibitor],0,97,91,-14,91
COCCNC(=O)C(c1ccc(OC)cc1)N(C(=O)Cn1nnc2ccccc21)c1cccnc1 (configuration not stated),-8,-8,105,-6,97,/,/,/
Cc1cc(N/N=C/c2ccccc2Br)nc2ccccc12,22,-11,99,6,144*,136,13,104
CCOC(=O)/C(N=Nc1c(Br)cc(Br)cc1Br)=C(\C)O,5,-1,126*,2,120,95,3,93
Cc1ccc(S(=O)(=O)Nc2c(C)n(C)n(-c3ccccc3)c2=O)cc1,-13,-4,57,3,66,/,/,/
Cc1cccc(C(=O)NCCNc2nc3cc(C)c(C)cc3cc2C)c1,7,22,104,-11,107,/,/,/
COc1ccccc1NC(=O)c1ccc(NC(=O)COC(=O)C2CCCCC2)cc1,1,-20,137*,2,112,106,-1,108
Cc1ccc(OCC(O)CNS(=O)(=O)c2ccccc2C(=O)O)cc1 (configuration not stated),-4,-21,71*[inhibitor],-1,90,100,2,102
CC(C)C(NC(=O)CNC(=O)OC(C)(C)C)C(=O)NCc1ccc(Cl)cc1 (configuration not stated),-18,-22,88,1,48*[inhibitor],104,-3,98
